Assay [1] can be described thus: NCI Yeast Anticancer Drug Screen. Data for the rad50 strain (AID 155).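 Also: 0% = growth of vehicle-only cultures of the same strain.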 To be noted: S. cerevisiae rad50 strain growth inhibition, stronger effect = higher value. An outline of the steps:
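Compounds were tested on a yeast strain with an engineered DNA damage repair alteration; the reported value is growth inhibition normalised to vehicle treatment.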

The nature of assay [2]: NCI Yeast Anticancer Drug Screen. Data for the mec2-1 strain (AID 157). The note with it: S. cerevisiae mec2-1 strain, stronger effect = higher value. In outline:
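Yeast mec2-1 mutant treated with compound. Readout: growth inhibition vs vehicle controls.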

Assay [3] can be described thus: NCI Yeast Anticancer Drug Screen. Data for the sgs1 mgt1 strain (AID 161).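 Also: 0% = growth of cultures given vehicle only.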 To be noted: S. cerevisiae sgs1 mgt1 strain, stronger effect = higher value. In outline:
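Genetically altered yeast, compound exposure, growth inhibition relative to vehicle.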

The nature of assay [4]: NCI Yeast Anticancer Drug Screen. Data for the cln2 rad14 strain (AID 165).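 Also: 0% = growth equal to vehicle treated cultures.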 To be noted: S. cerevisiae cln2 rad14 strain, stronger effect = higher value. An outline of the steps:
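cln2 rad14 yeast strain; compound exposure; growth inhibition read vs vehicle controls.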

Assay [5] is described as follows: NCI Yeast Anticancer Drug Screen. Data for the bub3 strain (AID 167). To be noted: S. cerevisiae bub3 mutant strain, stronger effect = higher value. In outline:
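Growth of a checkpoint-deficient yeast mutant is measured after compound exposure. Values represent inhibition relative to vehicle.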

Assay [6] in a line: NCI Yeast Anticancer Drug Screen. Data for the mlh1 rad18 strain (AID 175). The note with it: S. cerevisiae mlh1 rad18 strain growth inhibition, stronger effect = higher value. An outline of the steps: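 Yeast w/ defined DNA-repair lesions; compound exposure; growth vs vehicle controls → % inhibition.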
Setting [7] is: at 5.0 µM (retest, dose inferred, filed as 0.5).
[8] abbreviates: at 50.0 µM (retest, dose inferred, filed as 5.0).

This is part of a sample that, as a whole, favours compounds with a hit. Of some 79,000 tested, about 15% had one in any assay. Values without a mark were called inactive. The source made the active and inactive calls. Rule as the data show it: active = growth inhibition above about 70%; inactive = the rest.

Take `COC1(OC)C2(Cl)C(Cl)=C(Cl)C1(Cl)C1C2C2CC1(C(=O)O)c1ccccc12` (configuration not stated): the growth inhibition in assay [1] (setting [7]) is 29%; in assay [1] (setting [8]), 29%; in assay [1] (at 50.0 µM) it was 92% (active); in assay [2] (setting [7]) it was 23%; in assay [2] (setting [8]), 23%; in assay [2] (at 50.0 µM) it was 93.4% (active). In addition, the growth inhibition in assay [3] (setting [7]) is 17%; in assay [3] (setting [8]) it was 17%; in assay [3] (at 50.0 µM) it was 93% (active); in assay [4] (setting [7]) it was 26%; in assay [4] (setting [8]), 26%; in assay [4] (at 50.0 µM), 91.5% (active). Also, the growth inhibition was 26% in assay [5] (setting [7]); 26% in assay [5] (setting [8]); 90.8% (active) in assay [5] (at 50.0 µM); 41% in assay [6] (setting [7]); 41% in assay [6] (setting [8]); 90.5% (active) in assay [6] (at 50.0 µM).

As to `C/C(=N\NC(=S)Nc1ccc(C)cc1)c1nc2ncccc2[nH]1`, the growth inhibition in assay [1] (setting [7]) is -9%; in assay [1] (setting [8]), 84% (active); in assay [1] (at 50.0 µM) it was 73.8% (active); in assay [2] (setting [7]) it was -6%; in assay [2] (setting [8]), 88% (active); in assay [2] (at 50.0 µM), 66.2%. The growth inhibition in assay [3] (setting [7]) was 0%; in assay [3] (setting [8]), 84% (active); in assay [3] (at 50.0 µM) it was 66.3%; in assay [4] (setting [7]), -36%; in assay [4] (setting [8]), 91% (active); in assay [4] (at 50.0 µM), 64.5%. Further, the growth inhibition was -21% in assay [5] (setting [7]); 97% (active) in assay [5] (setting [8]); 71.5% (active) in assay [5] (at 50.0 µM); 4% in assay [6] (setting [7]); 91% (active) in assay [6] (setting [8]); 50.9% in assay [6] (at 50.0 µM).

Take `CC(C)(C)c1cc(C(O)(C(F)(F)F)C(F)(F)F)c(Cl)c(C(O)(C(F)(F)F)C(F)(F)F)c1`: the growth inhibition in assay [1] (setting [7]) is 10%; in assay [1] (setting [8]), 99% (active); in assay [1] (at 50.0 µM), 99.5% (active); in assay [2] (setting [7]) it was 13%; in assay [2] (setting [8]), 98% (active); in assay [2] (at 50.0 µM), 99.7% (active). Further, the growth inhibition was 11% in assay [3] (setting [7]); 99% (active) in assay [3] (setting [8]); 99.7% (active) in assay [3] (at 50.0 µM); 24% in assay [4] (setting [7]); 99% (active) in assay [4] (setting [8]); 99% (active) in assay [4] (at 50.0 µM). The growth inhibition in assay [5] (setting [7]) is 14%; in assay [5] (setting [8]), 99% (active); in assay [5] (at 50.0 µM), 99.8% (active); in assay [6] (setting [7]) it was 8%; in assay [6] (setting [8]), 99% (active); in assay [6] (at 50.0 µM) it was 99.5% (active).

Regarding `CC1C(c2ccc(Cl)cc2)c2cc3c(cc2OC1N1CCOCC1)OCO3` (configuration not stated), the growth inhibition in assay [1] (setting [7]) is -19%; in assay [1] (setting [8]) it was 6%; in assay [1] (at 50.0 µM) it was 48.4%; in assay [2] (setting [7]) it was -30%; in assay [2] (setting [8]), -7%; in assay [2] (at 50.0 µM) it was 58.4%. Moreover, the growth inhibition in assay [3] (setting [7]) was -24%; in assay [3] (setting [8]), -4%; in assay [3] (at 50.0 µM), 82.2% (active); in assay [4] (setting [7]) it was -27%; in assay [4] (setting [8]), 5%; in assay [4] (at 50.0 µM) it was 90% (active). Besides, the growth inhibition in assay [5] (setting [7]) was -29%; in assay [5] (setting [8]) it was -24%; in assay [5] (at 50.0 µM) it was 91.3% (active); in assay [6] (setting [7]), -39%; in assay [6] (setting [8]), 8%; in assay [6] (at 50.0 µM), 59.4%.

For the compound `CCOC(=O)Cc1nc2ccccc2s1`, the growth inhibition in assay [1] (setting [7]) was 3%; in assay [1] (setting [8]), 100% (active); in assay [1] (at 50.0 µM) it was 99.2% (active); in assay [2] (setting [7]), 2%; in assay [2] (setting [8]) it was 100% (active); in assay [2] (at 50.0 µM) it was 99.6% (active). For the same compound, the growth inhibition is 6% in assay [3] (setting [7]); 99% (active) in assay [3] (setting [8]); 99.5% (active) in assay [3] (at 50.0 µM); 6% in assay [4] (setting [7]); 98% (active) in assay [4] (setting [8]); 99.2% (active) in assay [4] (at 50.0 µM). Also, the growth inhibition was 9% in assay [5] (setting [7]); 99% (active) in assay [5] (setting [8]); 98.8% (active) in assay [5] (at 50.0 µM); 2% in assay [6] (setting [7]); 99% (active) in assay [6] (setting [8]); 99.3% (active) in assay [6] (at 50.0 µM).

Consider `CC(=Nc1ccc(S(=O)(=O)c2ccc(N=C(C)N3CCCCC3)cc2)cc1)N1CCCCC1`, for which the growth inhibition is 0% in assay [1] (setting [7]); 2% in assay [1] (setting [8]); -0.05% in assay [1] (at 50.0 µM); -1% in assay [2] (setting [7]); -1% in assay [2] (setting [8]); 4% in assay [2] (at 50.0 µM). Also, the growth inhibition in assay [3] (setting [7]) was -2%; in assay [3] (setting [8]) it was 1%; in assay [3] (at 50.0 µM), -6.45%; in assay [4] (setting [7]), -5%; in assay [4] (setting [8]), -2%; in assay [4] (at 50.0 µM) it was -10.5%. The growth inhibition is -1% in assay [5] (setting [7]); -1% in assay [5] (setting [8]); -2.55% in assay [5] (at 50.0 µM); -2% in assay [6] (setting [7]); -5% in assay [6] (setting [8]); -2.15% in assay [6] (at 50.0 µM).

Turning to `CC(CC=NCCN=CCC(C)CC(C)(C)C)CC(C)(C)C` (configuration not stated), the growth inhibition is 16% in assay [1] (setting [7]); -2% in assay [1] (setting [8]); 97.9% (active) in assay [1] (at 50.0 µM); -3% in assay [2] (setting [7]); 3% in assay [2] (setting [8]); 68.3% in assay [2] (at 50.0 µM). The growth inhibition was 5% in assay [3] (setting [7]); 45% in assay [3] (setting [8]); 91.3% (active) in assay [3] (at 50.0 µM); 0% in assay [4] (setting [7]); 10% in assay [4] (setting [8]); 30.1% in assay [4] (at 50.0 µM). In addition, the growth inhibition in assay [5] (setting [7]) was -6%; in assay [5] (setting [8]), 3%; in assay [5] (at 50.0 µM), 96.3% (active); in assay [6] (setting [7]), 1%; in assay [6] (setting [8]) it was 20%; in assay [6] (at 50.0 µM), 98.4% (active).

Turning to `CC(=O)OCC1OC(OC2CCCc3c(O)c4c(c(O)c32)C(=O)c2ccccc2C4=O)C(OC(C)=O)C(OC(C)=O)C1OC(C)=O` (configuration not stated), the growth inhibition in assay [1] (setting [7]) was 32%; in assay [1] (setting [8]), 96% (active); in assay [1] (at 50.0 µM), 97.6% (active); in assay [2] (setting [7]) it was -8%; in assay [2] (setting [8]), 98% (active); in assay [2] (at 50.0 µM), 99.5% (active). The growth inhibition in assay [3] (setting [7]) is 16%; in assay [3] (setting [8]) it was 98% (active); in assay [3] (at 50.0 µM), 98.8% (active); in assay [4] (setting [7]) it was 2%; in assay [4] (setting [8]), 96% (active); in assay [4] (at 50.0 µM), 28.9%. Besides, the growth inhibition in assay [5] (setting [7]) was 16%; in assay [5] (setting [8]) it was 98% (active); in assay [5] (at 50.0 µM) it was 99.2% (active); in assay [6] (setting [7]), 19%; in assay [6] (setting [8]), 97% (active); in assay [6] (at 50.0 µM), 82.1% (active).

Take `COC(=O)Nc1nc2ccc(C(C)(O)c3cccs3)cc2[nH]1` (configuration not stated): the growth inhibition is -2% in assay [1] (setting [7]); 92% (active) in assay [1] (setting [8]); 97% (active) in assay [1] (at 50.0 µM); -8% in assay [2] (setting [7]); 95% (active) in assay [2] (setting [8]); 98.2% (active) in assay [2] (at 50.0 µM). The growth inhibition was 3% in assay [3] (setting [7]); 95% (active) in assay [3] (setting [8]); 98% (active) in assay [3] (at 50.0 µM); -15% in assay [4] (setting [7]); 87% (active) in assay [4] (setting [8]); 92.2% (active) in assay [4] (at 50.0 µM). For the same compound, the growth inhibition in assay [5] (setting [7]) is -3%; in assay [5] (setting [8]) it was 94% (active); in assay [5] (at 50.0 µM) it was 97.1% (active); in assay [6] (setting [7]) it was -5%; in assay [6] (setting [8]) it was 95% (active); in assay [6] (at 50.0 µM), 97.8% (active).

The record behind these values is PubChem BioAssay (NCI).
